Rows were chosen to be rich in hits. Some 7% of all compounds tested hit in one or more screens of this group.
PLK1 PBD block: blocks phosphopeptide binding to human PLK1 polo-box domain | P53350 | Plk1 PBD binding of FITC phosphopeptide, fluorescence polarization | Potency, µM, for inactives: max response, negative = inhibition, most hits filed as inhibitors | actives 2.8% (n = 360,000) | AID 720504; further: potency means the concentration at half of the fitted maximal effect; series mostly up to about 57 µM; on the % scale 0 is the no-effect control and ±100 the full control effect; nearly all actives have a fitted effect of over 65% in size
BAZ2B inh: inhibitors of human BAZ2B bromodomain; AlphaScreen BAZ2B-H3K14Ac peptide displacement; Potency, µM (titrated, usually from 114 µM), inactives show at the highest dose activity change, negative = inhibition, usual class: inhibitors; actives 4.4% (n = 360,000); further: potency means the concentration at half of the fitted maximal effect; on the % scale 0 is the no-effect control and ±100 the full control effect; nearly all actives have a fitted effect of over 60% in size
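Complex of BAZ2B and biotin-H3K14Ac (50 nM apiece) forms over 30 min at RT, then faces library compounds up to 110 uM for another 30 min; AlphaScreen beads added, 20 min dark incubation, luminescence read.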
PI5P4Ka inh: blocks human PI5P4K alpha kinase activity; P48426; PI5P4Kalpha enzyme, ADP-Glo luminescence, 60 min; active compounds read low; max response, %; actives 1.2% (n = 330,000); AID 652105; active means max response of -50% or lower; inconclusive means between -30% and -50%; inactive means -30% or higher; further: value at the top dose of about 77 µM; on the % scale 0 is the no-effect control and ±100 the full control effect
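Compounds were pin-transferred onto PI5P4Kalpha and substrate in HEPES pH 7.4 buffer with EGTA, CHAPS and 5% DMSO. ATP (5 microM final) started the reaction, which ran 60 minutes at room temperature before ADP-Glo detection.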
HP1b binding inh: blocks HP1-beta chromodomain binding to methylated histone tails; P83916; AlphaScreen HP1-beta / biotin-H3K9me3 peptide binding; Potency, µM (top dose mostly 114 µM), for the others: at the top dose activity change, negative = inhibition, most hits filed as inhibitors; actives 0.56% (n = 390,000); AID 540317; further: potency means the concentration at half of the fitted maximal effect; nearly all actives have a fitted effect of over 70% in size
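HP1-beta protein (50 nM final) preincubated 30 min at room temperature with biotinylated H3(1-18)K9me3 peptide (50 nM) in PBS pH 7.4, 0.01% Tween-20, then compound added for 30 min. AlphaScreen streptavidin donor/nickel chelate acceptor beads (10 ug/mL final), 30 min dark, luminescence read.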
GCN5L2 inh: blocks human GCN5L2 histone acetyltransferase | Potency, µM (titrated, usually from 58.9 µM), without a hit: top-dose activity change, negative = inhibition, actives largely listed as inhibitors | GCN5L2 HAT assay, ThioGlo1 CoA-SH fluorescence | Q92830 | actives 0.21% (n = 390,000); further: potency means the concentration at half of the fitted maximal effect; on the % scale 0 is the no-effect control and ±100 the full control effect
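Compounds, pin-transferred from DMSO stocks, meet 20nM GCN5L2 for 15 min before the reaction begins with H3(1-25) peptide (75uM) and acetyl-CoA (70uM). Thiol-reactive ThioGlo1 reports CoA release over 20 min at room temperature.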
JMJD2A Tudor: inhibitors of human JMJD2A Tudor domain | AID 504339 | Potency, µM (doses to about 114 µM), without a hit: at the top dose activity change, negative = inhibition, hits mostly inhibitors | AlphaScreen JMJD2A-Tudor / H3K4me3 peptide binding | O75164 | actives 4.4% (n = 390,000); further: potency means the concentration at half of the fitted maximal effect; on the % scale 0 is the no-effect control and ±100 the full control effect; nearly all actives have a fitted effect of over 50% in size
Starred values were filed as active, the others as inactive; ? = inconclusive; . = not tested or not shown; ! = a repeat was not active; [ ] = remark or other dose. Unless noted, the call rests on the fitted dose curve; in most records, active means well fitted curve in the direction sought with a large enough effect; inconclusive means small, poorly fitted or top-dose-only effect, or another doubt; inactive means no such curve, though single readings can be large; an effect the other way counts as inactive or inconclusive.

SMILES	PLK1 PBD block	BAZ2B inh	PI5P4Ka inh	HP1b binding inh	GCN5L2 inh	JMJD2A Tudor
CN(C)c1ccc(/C=N/NC2=NS(=O)(=O)c3ccccc32)cc1	-1%	-3%	-14	-3%	-2%	-29%
Cc1ccc(-n2ncc3c2CCCC3NC(=O)CCc2cnccn2)cc1C (stereo not drawn)	-2%	-4%	-6	19%	-6%	-4%
CCOC(=O)c1c(NC(=O)CSc2nnc(-c3ccccc3C)n2C)sc(C(C)=O)c1C	-21%	50µM*	?	-17%	-21%	-31%
O=C(/C=C/c1ccc(Cl)c(Cl)c1)NC1=NCCS1	21µM*	-15%	-1	-11%	-1%	-27%[57.1 µM]
COc1cc(OC)c(C(=O)OCC(=O)Nc2ccc(N3CCOCC3)cc2)cc1OC	-5%	.	0	15%	-8%	-10%
O=C1c2ccccc2C(c2nnnn2Cc2ccccc2)N1CCc1ccccc1F (stereo not drawn)	0%	.	7	.	.	.
COc1cc(C(=O)NCc2ccccc2Cl)ccc1OCC(=O)N1CCOCC1	-1%	.	-9	16%	.	-3%
COc1cccc(-n2c(CCn3nc(C)c([N+](=O)[O-])c3C)n[nH]c2=S)c1	-15%	7%	-10	?	0%	11µM*
c1cncc(-c2nn3cnnc3s2)c1	-6%	-2%	1	30%	-21%	-4%
CC(C)(C)C(=O)Nc1ccc2nc(SCCOc3ccccc3Cl)sc2c1	.	1%	.	99%	-14%	14%
COc1ccc(S(=O)(=O)Nc2ccc3c(c2)C(=O)N([C@H](C)CO)C[C@H](C)[C@@H](CN(C)C(=O)Nc2c(C)noc2C)OCCCC[C@H](C)O3)cc1	-3%	.	2	.	.	.
C/C=C/Cn1c(SC)nc2c1c(=O)[nH]c(=O)n2C	27µM*	-3%	-11	5%	-8%	-6%[11.4 µM]
CC(=O)c1ccc(NC(=O)C2C3C=CC(C3=C(c3ccccc3)c3ccccc3)C2C(=O)O)cc1 (stereo not drawn)	42µM*	?	-13	7%	-3%	-33%
Cc1ccc(O)c(-c2n[nH]c3c2C(c2ccccc2F)N(Cc2ccco2)C3=O)c1 (stereo not drawn)	.	-33%	.	-10%	-7%	?
C=CCn1c(C)cc(C(=O)Cn2ncc(Cl)c(Cl)c2=O)c1C	-22%	?	-72*	-3%	-24%	-28%
Cc1cccc(OCC(=O)N/N=C/c2cccn2C)c1	-4%	-38%	-4	-4%	-26%	?
Cc1cc(=O)c2c(O)c(O)ccc2o1	-3%	?	6	7%	26%	3.2µM*
Cc1occc1-c1nnc(SCC(=O)c2ccc3c(c2)OCCO3)n1CC1CCCO1 (stereo not drawn)	-2%	-21%	-8	39%	-9%	-25%
COC(=O)C1CCN(C(=O)CSc2ccccc2)CC1	21µM*	5%	1	31%	3%	-16%
CC(C)c1ccc(Nc2c(-c3ccsc3)nc3ccc(Cl)cn23)cc1	.	?	.	28%	-6%	-3%
NS(=O)(=O)c1cccc(NC(=S)NCc2ccc3c(c2)OCO3)c1	?	-19%	-8	3%	3%	-20%
CC(=O)Nc1ccc(OCc2cccc([N+](=O)[O-])c2)cc1	-17%	-21%	4	12%	-5%	-16%
Cc1nnc(N/N=C/c2ccc(O)c([N+](=O)[O-])c2)[nH]c1=O	0%	-5%	8	5%	-2%	3.2µM*
O=C(CN1C(=O)COc2ccc(Cl)cc21)N1CCCCC1	5%	0%	-3	15%	-2%	8%
CC(=O)c1ccc(N2CCN(C(=O)CS(=O)(=O)c3cccc4nsnc34)CC2)cc1	.	-3%	.	14%[57 µM]	-6%	-18%
SMILES	PLK1 PBD block	BAZ2B inh	PI5P4Ka inh	HP1b binding inh	GCN5L2 inh	JMJD2A Tudor
O=C(N/N=C/c1ccco1)c1ccc(NC(=O)c2ccc(Cl)cc2)cc1	-25%	2%	?	14%	-1%	-14%
O=C(NCCc1ccccc1)C1CC(=O)N(C2CCCC2)C1 (stereo not drawn)	2%	1%[57.1 µM]	3	16%[57 µM]	-2%	-7%
CSCCC(NC=C1C(=O)OC(C)(C)OC1=O)C(=O)O (stereo not drawn)	-8%	-30%	0	15%	-1%	79µM*
CCCOc1ccc(CCC(=O)N/N=C/c2ccncc2)cc1	24µM*	-13%	-13	-1%	-2%	-20%[11.4 µM]
Cc1ccc(S(=O)(=O)N(C)C)cc1NC(=S)NCCCn1ccnc1	-16%	.	-2	29%	3%	-25%
Cc1ccc(Cn2c(CCNc3nc(-c4ccc(C)cc4)cs3)nc3cc(C(=O)NCCCO)ccc32)cc1	-24%	.	0	30%	.	?
COC(=O)C1=C(C)N(Cc2ccccc2)C(=NCc2ccc(OC)cc2)N[C@H]1c1ccc(Br)cc1	.	10%	.	.	-1%	.
COc1ccc(/C=N/c2c(-c3ccco3)nc3ccccn23)cc1OC	-4%	?	.	-6%	-6%	-34%
Cc1nnc2sc(-c3csc4c3CCCC4)nn12	-11%	1%	.	12%	-6%	-21%
O=C(NCC(=O)N1CCC(Cc2ccccc2)CC1)c1ccccc1F	-10%	.	-6	.	.	.
C/C(=N\NC(=O)CCC(=O)NCc1ccccc1)c1ccco1	3%	-15%	-2	47%	-6%	12%
CCCOc1ccc(Cl)cc1CNc1ccccc1	17µM*	35%	-2	52%	3%	57%
Cc1c(C(=O)NNS(=O)(=O)c2ccccc2)sc(=S)n1C	-11%	?	-9	34%	-21%	8.9µM*
COc1ccc(C2C(C(=O)c3cccs3)=C(O)C(=O)N2c2nnc(C)s2)cc1OC (stereo not drawn)	?	50µM*	.	24%	1%	79µM*
Cc1ccc(-c2csc(-c3cc4c([nH]c3=O)CC(c3ccccc3)CC4=O)n2)cc1 (stereo not drawn)	.	79µM*	.	15%	3%	89µM*
O=[N+]([O-])c1cc(Br)c(O)c(C=Nc2ccc(N3CCOCC3)cc2)c1	-15%	35µM*	-23	7%	-1%	-24%
CS(=O)(=O)c1ccc(Cl)c(NC(=O)COC(=O)CCN2C(=O)C3CC=CCC3C2=O)c1 (stereo not drawn)	3%	.	-3	39%	.	1%
COc1ccc(N2Cc3cccc(C(=O)O)c3C2=O)cc1	?	20µM*	?	?	?	45µM*!
Cc1nc2ccccn2c1C(=O)N/N=C/c1ccc([N+](=O)[O-])o1	-28%	45µM*	-56*	?	-19%	40µM*
COc1cccc(C2=CC(c3ccc(N(C)C)cc3)n3ncnc3N2)c1 (stereo not drawn)	.	4%	.	.	-12%	.
COc1ccc(NC(=O)c2ccc(COc3ccccc3OC)o2)cc1OC	30µM*	-18%	-20	16%	-4%	-21%
Cn1ccc2c(-c3ccc(CO)cc3)cc3c(c21)C1CCC3C1 (stereo not drawn)	0%	.	-3	.	.	.

High-throughput results: PubChem BioAssay, National Center for Advancing Translational Sciences (NCATS)
